# PubChem BioAssay (NCATS)
# Inconclusive results are not listed. Values without a mark were called inactive. Active and inactive are the calls of the source. Calls follow the shape of the dose curve; as a rule, active = well fitted inhibition curve with a large enough effect; inconclusive = small, poorly fitted or top-dose-only effect; inactive = flat fitted curve, though single readings scatter.
# Columns and labels:
# [1] = tested on: HaCat; assay: Cytotoxic Profiling of Annotated Libraries Using Quantitative High-Throughput Screening (AID 1296008); details: Five cell lines viability, CellTiter-Glo ATP luminescence, 48-72 h; max response: hits give low values; also: potency is read from the fitted curve at half-maximal effect; as to max response: % is scaled to controls: 0 for no effect and ±100 for the full control effect
# Procedure, shortened: (§1)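 Compounds were pin-transferred onto cells and incubated 48 or 72 hr at 37 degree Celsius, 95% humidity. CellTiter-Glo was added, plates sat 10 min at room temperature, then ATP-coupled luminescence was imaged as the viability read-out.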
# [2] = tested on: HEK293; assay: as above; details: Five cell lines viability, CellTiter-Glo ATP luminescence, 48-72 h; max response: hits give low values
# Procedure, shortened: as §1
# [3] = tested on: NIH3T3; assay: as above; details: Five cell lines viability, CellTiter-Glo ATP luminescence, 48-72 h; max response: hits give low values
# Procedure, shortened: as §1
# [4] = tested on: KB-3-1; assay: as above; details: Five cell lines viability, CellTiter-Glo ATP luminescence, 48-72 h; max response: hits give low values
# Procedure, shortened: as §1
# [5] = tested on: HACAT; assay: qHTS assay to identify novel small-molecules to repurpose for Merkel cell carcinoma treatment (AID 1296009); details: MCC and control cell lines, CellTiter-Glo viability, 72 h; at 44.8 µM (top of the series) unless noted
# Procedure, shortened: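 Cells exposed to NPC (8-point) and MIPE (11-point) compound dilutions for 72 hr at 37 degree celsius; viability read by CellTiter-Glo luminescence, normalized to no-cell and DMSO in-plate controls.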
# Also: nearly all actives have a fitted effect of over 60% in size.
smiles,measurement,setting,value
CC#C[C@@H](CC(=O)O)c1ccc(OCc2cccc(-c3ccc(C(F)(F)F)cc3)c2)cc1,max response,[1],-75.8%
Cn1cc(-c2cnn3c(N)c(Br)c(C4CCCNC4)nc23)cn1 (stereo unspecified),Potency,[2],1.03 µM (active)
same,Potency,[3],6.51 µM (active)
Fc1ccc(-n2cc(CCCCN3CCC4(CC3)OCc3ccccc34)c3ccccc32)cc1,Potency,[2],18.4 µM (active)
same,Potency,[3],16.4 µM (active)
Cc1ccc(O)cc1Nc1ccnc(Nc2cccc(C(N)=O)c2)n1,Potency,[2],14.6 µM (active)
same,Potency,[3],2.31 µM (active)
COc1ccc2[nH]c(=O)c3c(c2c1)OC(C)(C)C=C3,max response,[1],-2%
same,outcome,[4],inactive
COc1ccc(Oc2c(Cl)cnn(-c3cc(C)cc(C)c3)c2=O)cc1,Potency,[2],8.2 µM (active)
same,Potency,[3],25.9 µM (active)
C/C=C(\C)C(=O)O[C@H]1C=CC(=O)O[C@H]1/C=C/[C@@H](O)[C@H](C)O,max response,[1],-16.7%
same,max response,[4],-19.4%
C[C@H](CN(C)C)Oc1nc(Nc2cc3cccc(Cl)c3cn2)cnc1C#N,Potency,[2],1.3 µM (active)
same,Potency,[3],2.06 µM (active)
O=S(=O)(NCc1cccc2ccccc12)c1cc(Cl)c(Oc2cccc(N3CCNCC3)c2)s1,Potency,[2],10.3 µM (active)
same,Potency,[3],14.6 µM (active)
CCc1cnc(N2CCC(c3nc(COc4ccc(-n5cnnn5)cc4)cs3)CC2)nc1,Potency,[2],13 µM (active)
same,outcome,[1],inactive
same,max response,[3],-9.02%
same,outcome,[5],inactive
CCC1C(=O)N(C)c2cnc(Nc3ccc(C(=O)NC4CCN(C)CC4)cc3OC)nc2N1C1CCCC1 (stereo unspecified),max response,[2],-124%
same,Potency,[3],7.31 µM (active)
C=C(C)C(=O)O[C@H]1C[C@@](C)(O)C2(O)CCC(C)(/C=C3/OC(=O)C(COC)=C31)O2 (stereo partly specified),Potency,[2],3.21 µM (active)
same,Potency,[3],10.1 µM (active)
CC(C)(N)c1ncc(-c2ccc(OC(F)(F)F)cc2)[nH]1,max response,[1],-18.6%
same,max response,[4],-11.1%
CC(C)(C)Oc1ccc(OCC2Cc3ccccc3CN2C(=O)c2cccc3ccccc23)cc1 (stereo unspecified),Potency,[2],13 µM (active)
same,max response,[3],-2.51%
Cc1cn2cc(C(=O)N(C)CCO)cc(NC3CCOc4cccc(C)c43)c2n1 (stereo unspecified),max response,[1],-18.4%
Cc1cn(CCN2CCN(c3ccccc3-c3cc(C#N)cc(C(=O)NCCCN4CCCC4)c3)CC2)c2ccccc12,Potency,[2],14.8 µM (active)
same,Potency,[3],16.6 µM (active)
C/C=C(/C)C(=O)OC1CC(C)(C)CC2C3=CCC4C5(C)CCC(O[C@@H]6O[C@H](C(=O)O)[C@@H](O)[C@H](O)[C@H]6O[C@@H]6O[C@H](CO)[C@H](O)[C@H](O[C@@H]7OC[C@H](O)[C@H](O)[C@H]7O[C@@H]7O[C@H](CO)[C@@H](O)[C@H](O)[C@H]7O)[C@H]6O)C(C)(C)C5CCC4(C)C3(C)C(O)C(O)C12CO (stereo partly specified),max response,[1],-10.3%
same,max response,[4],-3.03%
CCc1ccccc1OC[C@@H](O)CN[C@H]1CCCc2ccccc21,Potency,[2],23.1 µM (active)
same,outcome,[1],inactive
same,max response,[3],-24.4%
same,outcome,[5],inactive
CCn1c(-c2nonc2N)nc2c(C#CCO)ncc(OCCCN)c21,Potency,[2],7.31 µM (active)
same,outcome,[1],inactive
same,outcome,[3],inactive
same,outcome,[5],inactive
CN(C)Cc1ccc(-c2cnn3c(-c4cccc(NC(=O)c5cccc(C(F)(F)F)c5)c4)ccnc23)cc1,Potency,[2],7.31 µM (active)
same,Potency,[3],16.4 µM (active)
COc1cccc(OCCCN)c1-c1cc(Nc2cnc(C#N)cn2)n[nH]1,Potency,[2],0.0103 µM (active)
same,Potency,[3],0.0411 µM (active)
C=C(NC(=O)C(=C)NC(=O)c1csc(C2=NC3c4csc(n4)C4NC(=O)c5csc(n5)C(C(C)(O)C(C)O)NC(=O)C5CSC(=N5)/C(=C/C)NC(=O)C(C(C)O)NC(=O)c5csc(n5)C3(CC2)NC(=O)C(C)NC(=O)C(=C)NC(=O)C(C)NC(=O)C(C(C)CC)NC2C=Cc3c(C(C)O)cc(nc3C2O)C(=O)OC4C)n1)C(N)=O (stereo unspecified),Potency,[2],1.16 µM (active)
same,Potency,[3],4.61 µM (active)
O=C(O)c1ccc(N2C(=O)/C(=C/c3ccc(-c4ccc([N+](=O)[O-])cc4)o3)C=C2c2ccccc2)cc1,max response,[2],-3.48%
same,outcome,[1],inactive
same,outcome,[5],inactive
Fc1ccc(-c2cncc(CN3CCN(c4cccc5c4OCCO5)CC3)c2)cc1,outcome,[1],inactive
same,max response,[4],-10.8%
same,max response,[3],-12.4%
same,outcome,[5],inactive
NC(=O)c1nc(Nc2ccccc2)sc1NC(=O)C1CCCCC1,max response,[1],-27.5%
same,outcome,[4],inactive
same,max response,[3],-18.8%
CC1=C(c2ccc(NC(=O)c3c(F)cccc3F)cc2)CN(c2nccs2)CC1,max response,[1],-2.64%
same,outcome,[4],inactive
same,max response,[3],-1.55%
C=C1C(=O)OC2C1CCC1(C)C(O)CCC(=C)C21 (stereo unspecified),outcome,[1],inactive
same,max response,[4],7.7%
same,max response,[3],-19.9%
same,outcome,[5],inactive
Cc1ccc(N2CCN(S(=O)(=O)N3CCCCC3)CC2)c(C)c1,outcome,[1],inactive
same,max response,[4],-2.41%
same,max response,[3],4.82%
same,outcome,[5],inactive
CN1CCN(S(=O)(=O)c2ccc(-c3cnc(N)c(C(=O)Nc4cccnc4)n3)cc2)CC1,max response,[1],-21.1%
same,max response,[4],3.5%
same,Potency,[3],0.632 µM (active)
COC1CCN(C(=O)c2cc(Cc3n[nH]c(=O)c4ccccc34)ccc2F)CC1,max response,[1],1.07%
same,max response,[4],-17.5%
same,max response,[3],-21.2%
O=c1cc(N2CCN(c3cccc(C(F)(F)F)c3)CC2)[nH]c(=O)n1C1CCCCC1,max response,[1],-21.7%
same,outcome,[4],inactive
same,max response,[3],-29.2%
CC(=O)OC1C(O)CC2(C)C(CCC3(C)C2CC=C2C4C5(CCC(CO[C@@H]6O[C@H](CO)[C@@H](O)[C@H](O)[C@H]6O)(OC5=O)C4(C)O)C(O)CC23C)C1(C)C (stereo partly specified),max response,[1],-8.16%
same,outcome,[4],inactive
same,max response,[3],2.97%
C=C1[C@@H](OC(C)=O)CC[C@@]2(C)[C@@H](OC(C)=O)[C@H](OC(C)=O)C3=C(C)C[C@H](OC(=O)C(C)CC)[C@@H]([C@@H](OC(C)=O)[C@H]12)C3(C)C (stereo partly specified),Potency,[1],1.93 µM (active)
same,Potency,[4],2.43 µM (active)
same,Potency,[3],5.44 µM (active)
S=C(c1ccc(-c2ccc(Cl)c(Cl)c2)o1)N1CCCCC1,outcome,[1],inactive
same,max response,[4],6.89%
same,max response,[3],2.68%
same,outcome,[5],inactive
COc1cc(C(=O)NCC2(N(C)C)CCCC2)cc(OC)c1OCc1ccccc1,max response,[1],3.73%
same,max response,[4],3.26%
same,max response,[3],-9.79%
C=C1/C(=C/C=C2\CCC[C@@]3(C)C2CCC3[C@H](C)/C=C/[C@@H](O)C2CC2)C[C@@H](O)C[C@@H]1O (stereo partly specified),max response,[1],-20.3%
same,max response,[4],-9.38%
same,max response,[3],-32.1%
COc1ccc(OC)c(-c2ccc(NC(=O)c3ccncc3F)cc2)c1,max response,[1],-19.1%
same,max response,[4],-12.6%
same,max response,[3],0.707%
CCCCOc1ccc(S(=O)(=O)n2c(C)nc3ccccc32)cc1,max response,[1],3.36%
same,max response,[4],-24.1%
same,max response,[3],-1.64%
Cn1c(CO)c(-c2ccccc2)c2cc([N+](=O)[O-])ccc21,max response,[1],-23.7%
same,max response,[4],-20.1%
same,max response,[3],-3.34%
CCOc1ccc(S(=O)(=O)N2CCCCCC2)c2ccccc12,outcome,[1],inactive
same,max response,[4],-18.9%
same,outcome,[3],inactive
same,outcome,[5],inactive
CCOC(=O)C1(CCOc2ccccc2)CCN(Cc2ccc(O)c(Cl)c2)CC1,max response,[1],0.37%
same,max response,[4],-15.3%
same,max response,[3],-16.4%
C=C1[C@H]2CC[C@H](C(=O)O)[C@@]23CC[C@H](C3)C1(C)C,max response,[1],-74.2%
same,outcome,[4],inactive
same,outcome,[3],inactive
Cc1nc(C#Cc2ccnc(Cl)c2)c(C)n1-c1ccc(OC(F)(F)F)cc1,outcome,[1],inactive
same,max response,[4],-15.3%
same,max response,[3],-27.8%
same,outcome,[5],inactive
CCC(=O)N1CCOc2c(cc(-c3ccc(OC)c(OC)c3)cc2OC[C@H]2CCCN(C)C2)C1,max response,[1],3.21%
same,max response,[4],-9.43%
same,outcome,[3],inactive
O=C1Cc2c([nH]c3ccc(Br)cc23)-c2ncccc2N1,max response,[1],2.65%
same,max response,[4],2.04%
same,outcome,[3],inactive
CC1CCC(=O)CC(SCC(O)C(=O)O)CCC(=O)O1 (stereo unspecified),max response,[1],-8.22%
same,max response,[4],-25.6%
same,max response,[3],-15.1%
O=C(NCc1ccccc1)c1ccc2c(=O)n(-c3cccc(C(F)(F)F)c3)c(=S)[nH]c2c1,max response,[1],-51.3%
same,max response,[4],-9.36%
same,max response,[3],-30.9%
COc1cc2ncnc(Nc3ccc(O)c(Br)c3)c2cc1OC,Potency,[1],3.66 µM (active)
same,max response,[4],0.483%
same,Potency,[3],11.6 µM (active)
CCOc1ccc(-n2c(C(C)N(Cc3cccnc3)C(=O)Cc3ccc(F)c(C(F)(F)F)c3)nc3ncccc3c2=O)cc1 (stereo unspecified),max response,[1],-10.9%
same,outcome,[4],inactive
same,max response,[3],2.59%
O=C([C@@H]1CCCN(c2ccc3[nH]c(C4(n5cc(Cl)cn5)CC4)nc3n2)C1)N1CCCC1,max response,[1],-7.93%
same,max response,[4],-11.1%
same,max response,[3],-6.68%
COc1ccc(-n2c(SCCCN3C(=O)c4cccc5cccc(c45)C3=O)nnc2-c2ccncc2)cc1,outcome,[1],inactive
same,max response,[4],-1.97%
same,max response,[3],-2.58%
same,outcome,[5],inactive
Cc1ccnc(NC(=O)C(C)c2cccc(C(=O)c3ccccc3)c2)c1 (stereo unspecified),outcome,[1],inactive
same,max response,[4],-17.5%
same,max response,[3],-5.36%
same,outcome,[5],inactive
C=CC(=O)N1CCCN(c2cc(NCCC(=O)O)nc(-c3ccccn3)n2)CC1,outcome,[1],inactive
same,max response,[4],-3.55%
same,max response,[3],-29.3%
same,outcome,[5],inactive
Cc1cc2sc(NC(=O)Cc3ccccc3)nc2cc1Cl,max response,[1],-26.8%
same,max response,[4],3.53%
same,max response,[3],0.0198%
C=C1/C(=C/C=C2\CCC[C@]3(C)[C@@H]([C@@H](C)OCCC(O)(CC)CC)CC[C@@H]23)C[C@@H](O)C[C@@H]1O,max response,[1],-5.69%
same,max response,[4],-12.7%
same,max response,[3],-34.7%
